# Laboratory results reported in PubChem BioAssay AID1347131 (National Center for Advancing Translational Sciences (NCATS), 2019).
# Out of some 410,000 compounds screened, about 2,000 (0.49%) were called active. Inconclusive results (about 8%) are left out. The sample as a whole holds a higher share of actives than the screen did. Values without a mark were called inactive. Calls follow the shape of the full dose curve; tested in HEK293 reporter line.
# Assay: qHTS Assay for Foot and Mouth Disease Virus Antivirals: Primary Screen against the MLPCN compound library; also: nearly all actives have a fitted effect of over 55% in size
# Settings: FMDV antiviral cell-based qHTS; series mostly up to 57.9 µM; activity, negative = inhibition: at the top concentration
# Potency is read from the fitted curve at half-maximal effect.
SMILES,Potency,"activity, negative = inhibition"
COc1cc(/C=C(\C#N)c2nc3ccccc3[nH]2)cc(Cl)c1OCc1ccccc1Cl,,-41.7%
Cc1ccc(/C=C2/C(=N)N3N=C(CC(=O)N4CCCC4)SC3=NC2=O)o1,,-19.8%
CCC(Sc1nc(C)cc(C)n1)C(=O)O (stereo not drawn),,-22.8%
COc1ccc(-c2noc(C3CC(=O)N(c4cc(C)cc(C)c4)C3)n2)cc1 (stereo not drawn),,-32.6%
Cc1ccc(C)c(N2CCN(C(=O)c3cnn(-c4ccccc4Cl)c3C3CCN(C(=O)OC(C)(C)C)CC3)CC2)c1,,-38.2%
COc1ccc(C(C)(O)c2nc(-c3ccc(S(C)(=O)=O)cc3)cs2)cc1 (stereo not drawn),,-32.7%
CCOc1cccc(C(=O)Nc2ccc(S(=O)(=O)N(Cc3ccccc3)c3ccccc3)cc2)c1,,-35.6%
Cc1[nH]c2ccccc2c1C(=O)CN1C(=O)C(=O)N(CCC2=CCCCC2)C1=O,,-31.7%
C=CC[C@@H](CC(=O)OC(C)(C)C)C(=O)OC[C@@H]1CCCN1C(=O)[C@@H](CC=C)CC(=O)N[C@H](CO)Cc1ccccc1,14.1 µM (active),
COc1ccc(C(=O)Nc2ccc(N3CCN(C(=O)c4ccccc4C)CC3)cc2)cc1,,-19.6%
Nc1cc(-c2ccc(Br)cc2)nn1S(=O)(=O)c1ccccc1,,-33%
CC(=O)c1ccc(-c2cc([C@H]3[C@H]4C=CC[C@@H](C)[C@@H]4C(=O)N3Cc3ccccc3)ccc2F)cc1,,-38.5%
CS(=O)(=O)c1nc(-c2ccc(Br)cc2)cc(-c2ccccc2)c1C#N,25.1 µM (active),
COc1ccc(-c2ccc3c(c2)CN(C(=O)C(C)(C)C)Cc2cnnn2-3)cc1,,-30.7%
COc1ccccc1OCCNC(=O)c1cc(C2CC2)nc2c1cnn2C(C)C,,-40%
CN(CCC#N)c1ccc(/C=C(\C#N)c2ccccn2)cc1,14.1 µM (active),
CCCCn1c(=O)c(CCC(=O)OC(C)C(=O)Nc2cccc(Cl)c2Cl)nc2ccccc21 (stereo not drawn),,-31.2%
O=C(CNc1ccc(F)cc1F)NC(=O)NCc1ccco1,,-30.5%
Cc1ccc(S(=O)(=O)N2CCN(C(=O)CCCN3C(=O)NC4(CCCC4)C3=O)CC2)cc1C,,-33.6%
Cc1ccc(S(=O)(=O)N(C)CCCC(=O)Nc2cc(C)ccc2C)cc1,,-34.2%
O=C(/C=C/Nc1ccccc1)c1ccccc1,7.94 µM (active),
Cc1ccc(-n2ncc3c(N4CCN(c5ccc(F)cc5)CC4)ncnc32)cc1,,-27.8%
Cc1ccc(NC(=O)c2cc3ccccc3oc2=O)cc1S(=O)(=O)N(C)C,,-86.8%
COc1ccc(S(=O)(=O)N2CCCN(CCC(=O)Nc3cccc(C(F)(F)F)c3)CC2)cc1,,-27.1%
Cc1cccc(/C(N)=N/OC(=O)c2ccc(Cl)cc2Cl)c1,20 µM (active),
CC(C)C[C@H]1CN=C(N(C)C)N1CCCCc1ccccc1,,-30.1%

SMILES,Potency,"activity, negative = inhibition"
Cc1cc2nc(N3C(=O)CNC3=S)sc2cc1C,20 µM (active),
Cc1ccc2nc(-c3ccc(NC(=O)COC(=O)c4ccco4)cc3)sc2c1,12.6 µM (active),
Cc1ccc(-n2ncc3c(N4CCCCCC4)ncnc32)cc1,,-98.4%
Cc1cc(CN(C)C(=O)c2cc(COc3ccc4ncccc4c3)on2)on1,,-33.2%
COC(=O)c1ccc(CSc2ncnc3ccccc23)o1,,-30.7%
CCOc1ccccc1N1CCN(CC(=O)Nc2ccccc2C(=O)NC2CC2)CC1,,-36.1%
CSc1nc2ccccc2n1C(=O)NC1CCCCC1,,-34.5%
Cc1cccc(C)c1-n1nnnc1C(c1ccnc2ccccc12)N(CCN(C)C)Cc1ccccc1 (stereo not drawn),,-41.8%
COc1cc(SC)ccc1C(=O)Nc1ccccn1,17.8 µM (active),
COc1ccc(C)cc1NC(=O)/C=C/c1ccc(OC)c(S(=O)(=O)N2CCOCC2)c1,,-31.7%
CC(=O)c1sc(NC(=O)C2COc3ccccc3O2)nc1C (stereo not drawn),11.2 µM (active),
N#C/C(=C/c1ccc(N2CCCCC2)o1)C(=O)NCCc1c[nH]c2ccccc12,,-32%
CCN(CCCNC(=O)CC(C(=O)N1CCc2ccccc21)n1ccnc1)c1cccc(C)c1 (stereo not drawn),,-34.7%
CCOC(=O)/C=C/C(=O)Nc1ccc(S(=O)(=O)N2CCCCCC2)cc1,,-33.1%
COc1cc(NC(=O)Nc2cccc(Cl)c2)c(C(=O)O)cc1OC,,-14.1%
Cc1ccc2c(c1)Cc1nc3ccccc3nc1-2,14.1 µM (active),
Cc1ccc(/C=C/c2nc3ccccc3n2S(=O)(=O)c2cccc(Cl)c2)cc1,8.91 µM (active),
NC(=O)[C@@H]1CC2(CC(c3cccc(NC(=O)CC(c4ccccc4)c4ccccc4)c3)=NO2)CN1C(=O)COc1ccc(Cl)cc1 (stereo partly drawn),,-32.3%
CO/N=C\c1cc(C(=O)c2ccc(Cl)cc2Cl)cn1C,,-30.8%
COc1cccc(N2CCN(c3c4c(nc5nncn35)CCC4)CC2)c1,14.1 µM (active),
CCCN(CCC)CCCNC(=O)C1CCCN(Cc2nc(-c3ccc(Cl)cc3)oc2C)C1 (stereo not drawn),,-26.9%
CN1C(=O)N(CC(=O)Nc2cccc(S(=O)(=O)N(C)c3ccccc3)c2)C(=O)C12CCCCC2,,-33.6%
COc1ccc(-c2c3c(=O)n(C)c(=O)n(C)c3c3c(-c4ccccc4)nc4ccccc4n23)cc1,,-18%
N=c1oc2ccccc2cc1C(=O)Nc1ccccc1,11.2 µM (active),
N#CC1=C(N)C(C#N)(C#N)C(c2cccnc2)C2CN(C(=O)OCc3ccccc3)CC=C12 (stereo not drawn),22.4 µM (active),
Cc1c(NC(=O)CN2CCN(c3cccc(Cl)c3)CC2)c(=O)n(-c2ccccc2)n1C,,-31.9%

SMILES,Potency,"activity, negative = inhibition"
COc1ccc(Oc2ncc3nc(-c4ccc(Cl)cc4)c(=O)n(CCC#N)c3n2)cc1,,-30.5%
CS(=O)(=O)c1ccc(C(=O)OCC(=O)NCc2cccs2)cc1[N+](=O)[O-],25.1 µM (active),
COc1ccccc1N1CCN(c2ncnc3c2cnn3-c2ccc(C)cc2)CC1,,-32.8%
Cc1ccccc1C(=O)N/N=C1/SCC(=O)N1Cc1ccc2c(c1)OCO2,,-33.2%
O=C1/C(=C\c2ccccc2)C[C@@]2(O)[C@H]3Cc4ccc(O)c5c4[C@@]2(CCN3CC2CC2)[C@H]1O5,10 µM (active),
Cc1cc(S(=O)(=O)N2CCN(c3ccccc3F)CC2)ccc1-n1cnnn1,,-37.1%
Cc1ccc(CN2CCc3nc(N4CCN(c5ccccc5F)CC4)ncc3C2)s1,,-43.3%
COc1cccc(-n2c(/C=C\c3ccc(Cl)cc3)nc3ccccc3c2=O)c1,,-32.4%
CSc1nc(Nc2ccc(C)cc2C)cc(-c2ccccc2)n1,,-34.8%
CC1CC(=O)N(c2ccc(NCCc3ccc(O)cc3)c([N+](=O)[O-])c2)C1=O (stereo not drawn),25.1 µM (active),
Cc1cc(C)c(NS(=O)(=O)c2ccc3c(c2)NC(=O)CC(=O)N3)c(C)c1,,-32.6%
NS(=O)(=O)c1ccc(Nc2nc(-c3ccc(O)cc3O)cs2)cc1,,-33%
COc1cc(SC)ccc1C(=O)NCCOc1c(C)cc(C)cc1C,,-35.5%
CC1CCC(C(C)C)C(OC(=O)Cn2c(-c3ccc(Br)cc3)[n+](C)c3ccccc32)C1 (stereo not drawn),15.8 µM (active),
O=C(Nc1ccc(F)cc1F)c1ccc2c(c1)[nH]c(=O)n2Cc1ccc(F)cc1,,-32.6%
CN(C)S(=O)(=O)N1CCC(Oc2cccc(C(=O)NCCC3=CCCCC3)c2)CC1,,-46.3%
Cc1ccc(CSCC(=O)N(C)CC(=O)Nc2c(Cl)cccc2Cl)cc1,,-31.7%
CCOc1ccc(N2C(=O)S/C(=C\c3cc(OC)c(OC)c(OC)c3)C2=O)cc1,10 µM (active),
Cc1cccc(C)c1NC(=O)c1cc(-c2ccccn2)nc2ccccc12,,-31.1%
C=CC[C@@H](Cc1ccc(F)cc1)C(=O)OC[C@H]1CCCN1C(=O)[C@@H](CC=C)CC(=O)N(CCO)Cc1ccccc1,,-34.2%
COc1ccc(/C=N/NC(=O)c2nonc2C)cc1,11.2 µM (active),
CN1/C(=C\C(=O)c2ccco2)C(C)(C)c2ccccc21,,-42.8%
CCC1(c2ccc(F)cc2)NC(=O)N(CC(=O)Nc2cc(S(=O)(=O)N(C)C)ccc2Cl)C1=O (stereo not drawn),,-31.6%
Cc1ccc(NC(=O)c2cc(-c3cccs3)nc3ccccc23)c(C)c1,,-38.9%
O=C(CSc1nc2ccccc2c(=O)n1Cc1ccco1)c1ccc(F)cc1,,-32.3%
COCC(C)n1c(C)cc(C(=O)COC(=O)c2cc(=O)[nH]c3ccccc23)c1C (stereo not drawn),,-25.1%

SMILES,Potency,"activity, negative = inhibition"
Cc1nn2c3c(cnc2c1-c1ccc(F)cc1)C(=O)CC(c1ccccc1)C3 (stereo not drawn),,-35.2%
CCOc1ccc(Nc2c3c(nc4nncn24)CCC3)cc1,,-34.4%
CC(C)C(=O)N1CCC(CN=Cc2c(O)n(C3CCCCC3)c(=O)n(C3CCCCC3)c2=O)CC1,25.1 µM (active),
COc1ccc(S(=O)(=O)Nc2nc3ccccc3s2)cc1,,118%
O=C(COc1ccc(F)cc1)Nc1ccc2nc(SCC(=O)N3CCOCC3)sc2c1,25.1 µM (active),
CC(C)(C)OC(=O)CNC(=O)c1[nH]cnc1C(=O)N[C@@H](CCCCNC(=O)OC(C)(C)C)C(=O)OC(C)(C)C,,-33.6%
Cc1ccc2c(c1)-c1c(cnn1CC(=O)N(Cc1ccco1)C1CCCCC1)CO2,,-31.6%
Cc1cc2nc(-c3nnnn3Cc3ccccc3)c(=O)[nH]c2cc1C,,-30.4%
Brc1ccccc1CN1CCN(Cc2c[nH]c3ccccc23)CC1,,-41.3%
c1ccc(-c2nc3ccccn3c2-c2ccccc2)cc1,,-28.6%
N#Cc1ccccc1Sc1ccccc1C(=O)OCC(=O)NC12CC3CC(CC(C3)C1)C2,,-33.5%
Cc1ccc(N2C(=O)CC(N3CCN/C3=C3\CC/C(=C\c4ccccc4)C3=O)C2=O)cc1 (stereo not drawn),,-34.8%
COc1ccc(C(C)(O)c2nc(-c3ccncc3)cs2)cc1 (stereo not drawn),,-42.2%
CN(C)c1ccc(-c2nc3ccccc3c(=O)[nH]2)cc1,20 µM (active),
COc1ccccc1CN1C(=O)c2cccc3cccc(c23)C1=O,,-31%
Cc1cccc(C(=O)O)c1NC(=O)c1ccc(F)cc1,,-30.2%
COC(=O)c1ccc(CSc2ccc3nnc(-c4ccc(F)cc4)n3n2)o1,,-33.2%
Cc1ccccc1OCc1nnc(SCC(=O)Nc2c(C)n(C)n(-c3ccccc3)c2=O)n1-c1ccccc1,,-43.3%
COc1ccc(NC(=O)c2ccc(COc3ccccc3OC)o2)cc1OC,,-31.3%
Cc1ccccc1C(c1c(C)n(C)n(-c2ccccc2)c1=O)c1c(C)n(C)n(-c2ccccc2)c1=O,,-19%
O=C(Nc1ccccc1)Nc1ccc(O)c2ccccc12,,-12.1%
Cc1cc(C)cc(NC(=S)N2CCN(C(=O)c3ccco3)CC2)c1,,-42.2%
C=CC(COCc1ccccc1)N([C@@H](Cc1ccccc1)C(=O)OC)S(=O)(=O)c1ccccc1Br (stereo partly drawn),,-30.4%
Cc1cccc(N2CCN(C(=O)CCS(=O)(=O)c3ccc4c(c3)oc(=O)n4C)CC2)c1C,,-34.5%
Cn1c(=O)[nH]c(=O)c2c1nc(NCc1ccccc1)n2CCCc1ccccc1,,-45.3%
